# Pf Dd2 inh = blocks in vitro growth of P. falciparum Dd2; P. falciparum Dd2 growth, SYBR Green, 72 h; Potency, µM (top dose mostly 28.9 µM), most hits filed as inhibitors; actives 4.3% (n = 120,000); AID 1347417; active = well fitted inhibition curve with a large enough effect; note: nearly all actives have a fitted effect of over 65% in size
#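 Infected erythrocytes (Dd2, 0.3% parasitemia, 2.5% hematocrit final) are added to compound in RPMI-1640/Albumax II medium, grown 72 h at 37C in low oxygen, then lysed with saponin/Triton-X containing SYBR Green and read by fluorescence.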
# Numbers stand for hits; - = inactive; ! = not active in a repeat; [ ] = remark or other dose. This is one part of a sample in which hits are shown more often than they occur.
SMILES,Pf Dd2 inh
COc1ccccc1NC(=O)C1CCCN(c2nnc(C)c3c(C)n(-c4ccccc4)nc23)C1 (stereo unspecified),-
O=C(O)CCCc1nc(-c2ccncc2)nn1C1Cc2ccccc2C1,-
COc1ccccc1C(=O)N1CC[C@H]2COC(=O)N2c2cc(F)ccc2C1,-
C[C@H]1[C@@H]2[C@H]3OC(=O)[C@@H](C)[C@@H]3CC[C@@]2(C)CC[C@@H]1NC(=O)C1CCCCC1,-
Cc1ccc(CNC(=O)C2CCN(c3cn[nH]c(=O)c3)C2)cc1 (stereo unspecified),-
CN(c1ccccc1)c1cc(=O)c2ccnc(N3CCOCC3)c2o1,-
Cc1ccc(-n2ncc(C(=O)N3CCCCC3)c2C2CCN(C(=O)OC(C)(C)C)CC2)cc1C,-
O=C1NC(C(=O)NCCCc2ccccc2)Cn2cccc21 (stereo unspecified),-
Fc1cccc(-c2nnn3c2nc(NCCc2ccccc2)c2ccccc23)c1,-
CCN1CCN(c2cc(C)c3cc(NC(=O)/C=C/c4cccc(OC)c4OC)ccc3n2)CC1,1.12µM
COCCN(C)C[C@H]1C[C@H](CO)CN(C(=O)c2ccc(SC)cc2)C1,-
COCCOCc1nc(C2CCN(C(=O)Nc3ccccc3)CC2)no1,-
Cc1cccc(OCC2(CNC3CCC3)C[C@@H](O)[C@@H](O)C2)n1 (stereo partly specified),-
COCCNC(=O)c1ccc2c(c1)N(Cc1cc(C)ccc1C)C(=O)c1ccccc1S2(=O)=O,-
O=C(c1ccsc1)N1CCC(N(C(=O)C2CC2)C2CCOCC2)CC1,-
CSc1nccc(-c2cc(NCc3cccnc3)nc3[nH]ccc23)n1,10µM
CCO[C@H]1CN(C(=O)CCn2c(C)cc(C)nc2=O)C[C@@H]1O,-
CNCc1ccccc1OC,-
O=C(O)C(c1cccc2c1OCC2)N1CCC(OCc2cccnc2)CC1 (stereo unspecified),-
CC(C)[S+](=O)([O-])N1CCN(c2ccc(C=O)cc2)C(=O)C1,-
COc1ccc2nc(N(Cc3cccnc3)C(=O)C3COc4ccccc4O3)sc2c1 (stereo unspecified),-
O=C1CC(c2ccccc2)N(Cc2ccc(C(F)(F)F)cc2)CCCCCN1 (stereo unspecified),-
Nc1n[nH]c(C(=O)N2C[C@H](CO)C[C@H](CN3CCOCC3)C2)c1Cl,-
CCC(C)c1ccc(OCC(=O)Nc2ccc(-c3nc4ncccc4o3)cc2)cc1 (stereo unspecified),10µM
c1ccc(CC2=NOC3(CCN(Cc4ccccc4)C3)C2)cc1 (stereo unspecified),4.47µM
SMILES,Pf Dd2 inh
COc1ccc(S(=O)(=O)NCC(c2ccc(N(C)C)cc2)N2CCOCC2)cc1 (stereo unspecified),-
CN(Cc1ccc(-c2ccccc2)cc1)Cc1cccc(OC(F)(F)F)c1,-
CCc1cccc(NC(=O)Nc2ccc3c(c2)N(C)C(=O)c2ccccc2S3)c1,-
O=C(CC(c1ccccc1)c1ccccc1Cl)N1CCCC1 (stereo unspecified),-
CC(C)(C)OC(=O)N1CCC(c2c(C(=O)N3CCCCC3)cnn2-c2cccc(F)c2)CC1,-
COc1cc(F)ccc1-c1cc2c(ccn2C)c(C(=O)NCc2cccnc2)n1,-
CCC1Oc2ccc(NC(=O)Cc3ccc(F)cc3)cc2CN(Cc2cccc(OC)c2)C1=O (stereo unspecified),4µM
O=C(NCc1ccnc2[nH]ccc12)c1ccc2ccccc2n1,-
CC(=O)N1CC2(CCN(Cc3cccc(C(N)=O)c3)C2)Cc2ccccc21 (stereo unspecified),-
CC(Nc1ccc(-c2nc(CCCc3ccccc3)no2)cn1)c1cnn(C)c1 (stereo unspecified),-
CC(=O)c1ccc(NC(=O)Cn2c(N3CCc4ccccc4C3)nc(C)cc2=O)cc1,-
Cc1ccc(S(=O)(=O)c2cn(C)c3cc(N4CCCCC4)c(F)cc3c2=O)cc1,-
CCC1=C(c2ccc(C)cc2)S(=O)(=O)N=C1N1CCC(C(=O)NCCc2cccc(OC)c2)CC1,7.9µM
COc1ccc(-n2nc(C3CCN(Cc4ccc(C)cc4)CC3)[nH]c2=O)cc1,13µM!
COc1cccc(OCCCCn2c(-c3ccc(Cl)cc3)nc3ccccc3c2=O)c1,10µM
Cc1ccc(-n2cc(CN3CCC(CCO)CC3)c(-c3cccc(C)c3)n2)cc1,10µM
O=C1NC2(CCN(Cc3ccccc3C(F)(F)F)CC2)Oc2ccccc21,-
CCn1c(C2CCCN(C(=O)c3ccco3)C2)nn(C)c1=O (stereo unspecified),-
OC1CCOC2(CCN(Cc3ccc(Br)o3)CC2)C1 (stereo unspecified),-
COCCOC1CCOC2(CCN(C(=O)Cc3ccccc3)CC2)C1 (stereo unspecified),-
Cc1cnc(C2CCC2)n1CCNC(=O)c1cc(C2CC2)[nH]n1,-
CCCS(=O)(=O)N1CC(c2noc(C3CCCN3CC3CC3)n2)C1 (stereo unspecified),-
COc1ccccc1NC(=O)COc1cccc(-c2nnc3n2CCCC3)c1,0.631µM
O=C1CCN(C(=O)c2cc3ccccc3[nH]2)CCCC(CO)CCN1 (stereo unspecified),-
CCC(C)C(=O)NCc1cc2c(nc1OC)CN(CCc1ccccn1)C2=O (stereo unspecified),-
SMILES,Pf Dd2 inh
OCCc1cc(CC2(NC3CCOCC3)COC2)no1,-
COc1ccc(C(=O)Nc2cc(NC(=O)c3ccco3)ccc2OC)cc1Cl,-
COCCNC(=O)N1CCCC(c2noc(COC)n2)C1 (stereo unspecified),-
CCCCNC(=O)c1cn(C)c2ccc(S(=O)(=O)N3CCCC3)cc2c1=O,-
Cc1ccc(C(=O)N[C@H]2CO[C@H]3[C@@H]2OC[C@@H]3Nc2nccc(C(C)(C)C)n2)cc1,11µM
CCOc1ccccc1CNC(=O)C1CCN(c2nnc(C)c3c(C)n(-c4ccc(C)cc4)nc23)CC1,7.08µM
Cc1cnn(CC(=O)N2CCCCCCNC(=O)[C@@H]3CCCC[C@@H]32)c1,-

# Screening data as filed in PubChem.
